According to PubChem BioAssay AID651681 (Broad Institute, 2012):
Calls of active or inactive are those of the source.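 The calls were made as follows: active = compound with fitted CDK2 half-maximal potency at or below twice its top tested dose; inconclusive = flat curve near 30 to 70% inhibition, or poor fit; inactive = the rest.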

molecular target: Cyclin-dependent kinase 2 (Homo sapiens) + Cyclin-A2 (Homo sapiens) (UniProt P20248+P24941); experiment: blockade of human CDK2 kinase activity – biochemical, dry powder, set 3, selectivity assay for Dyrk1A inhibitor project, dose response (AID 651681); settings: CDK2/cyclin A ADP-Glo luminescence, histone H1 peptide; series mostly up to 10 µM
Sequence (P20248 whole entry, looked up, one chain of several): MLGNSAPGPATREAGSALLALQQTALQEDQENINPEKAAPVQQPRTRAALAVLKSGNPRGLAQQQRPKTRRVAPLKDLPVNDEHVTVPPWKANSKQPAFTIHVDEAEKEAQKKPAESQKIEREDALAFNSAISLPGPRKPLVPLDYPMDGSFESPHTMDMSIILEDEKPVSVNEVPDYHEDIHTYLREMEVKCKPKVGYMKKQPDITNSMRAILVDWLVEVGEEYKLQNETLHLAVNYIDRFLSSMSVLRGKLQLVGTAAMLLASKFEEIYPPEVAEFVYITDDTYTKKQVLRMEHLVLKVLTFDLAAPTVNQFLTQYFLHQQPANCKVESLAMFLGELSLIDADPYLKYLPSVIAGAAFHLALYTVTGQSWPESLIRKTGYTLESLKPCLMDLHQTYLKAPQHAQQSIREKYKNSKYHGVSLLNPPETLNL

outcome, inactive:
COc1ccc2nc(NC(=O)C3CCN(S(=O)(=O)c4ccc(C)cc4)CC3)sc2c1, CN(CC(=O)Nc1nc2ccccc2s1)S(=O)(=O)c1ccccc1, Cc1ccc(S(=O)(=O)N(C)CC(=O)Nc2nc3ccccc3s2)cc1, COc1ccc(OC)c(C2=Nn3c(nnc3-c3ccccn3)SC2)c1, COc1cccc(C2=Nn3c(nnc3-c3ccccc3)SC2)c1, COc1ccc(CNC(=O)c2sc3ccccc3c2Cl)cc1, COc1ccc2nc(NC(=O)C3CCN(S(=O)(=O)c4cccc5nsnc45)CC3)sc2c1, O=C(NCc1ccco1)c1sc2ccccc2c1Cl, Cc1csc(NC(=O)C2CCCN(S(=O)(=O)c3cccc4nonc34)C2)n1 (configuration not stated), C=CCn1cnc2scc(-c3ccc(OC)cc3)c2c1=O, Clc1ccc(CSc2nc(Nc3ccc4c(c3)OCO4)c3ccccc3n2)cc1, COc1ccc2nc(NC(=O)C3CCCN(S(=O)(=O)c4cccc5nsnc45)C3)sc2c1 (configuration not stated), Cc1ccc(S(=O)(=O)N(C)CC(=O)Nc2nc3ccc(Cl)cc3s2)cc1C, Cc1ccccc1S(=O)(=O)Cc1ccc(C(=O)NC(C)c2ccc3c(c2)OCCO3)o1 (configuration not stated), CCOc1ccc2nc(NC(=O)C3CCCN(S(=O)(=O)c4cccc5cccnc45)C3)sc2c1 (configuration not stated), CC(C)n1cnc2cc(NCc3cccc4ccccc34)ccc21, COc1ccc2c(Cl)c(C(N)=O)sc2c1, COc1ccc2nc(NC(=O)C3CCN(S(=O)(=O)c4cccnc4)CC3)sc2c1, COc1ccc(OC)c(C2=Nn3c(nnc3-c3ccncc3)SC2)c1, CCOc1ccc2nc(NC(=O)COc3ccc(Cl)c(OC)c3)sc2c1, COc1ccc2nc(NC(=O)C3CCN(S(=O)(=O)c4cccc5nonc45)CC3)sc2c1, COc1ccc(C2=Nn3c(nnc3-c3cccnc3)SC2)cc1
